mIDH1 inhibitor: qHTS for Inhibitors of mutant isocitrate dehydrogenase 1 (IDH1): qHTS. IDH1-R132H enzyme, NADPH consumption, diaphorase/resazurin fluorescence. Potency, µM (highest dose often 76.6 µM), most hits filed as inhibitors. Isocitrate dehydrogenase [NADP] cytoplasmic (Homo sapiens), O75874. AID 602179, 2012. 390,000 compounds, 0.093% hits; further: nearly all actives have a fitted effect of over 65% in size
Target sequence (O75874 whole entry R132H, stated change not applied): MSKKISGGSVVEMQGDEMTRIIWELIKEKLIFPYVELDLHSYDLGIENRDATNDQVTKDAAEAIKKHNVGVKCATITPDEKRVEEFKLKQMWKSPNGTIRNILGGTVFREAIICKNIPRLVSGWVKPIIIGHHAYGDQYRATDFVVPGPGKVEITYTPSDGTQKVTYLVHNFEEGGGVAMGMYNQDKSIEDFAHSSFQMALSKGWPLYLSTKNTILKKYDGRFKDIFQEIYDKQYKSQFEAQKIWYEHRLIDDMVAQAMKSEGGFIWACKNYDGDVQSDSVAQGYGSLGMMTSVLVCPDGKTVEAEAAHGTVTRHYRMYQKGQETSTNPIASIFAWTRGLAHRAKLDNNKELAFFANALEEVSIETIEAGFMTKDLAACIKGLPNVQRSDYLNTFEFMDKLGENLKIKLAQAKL
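IDH1-R132H (0.5 ug/mL) preincubated 30 min with compound, then NADPH (0.016 mM) and alpha-KG (2 mM) added; 80 min at RT, pH 7.5. Remaining NADPH coupled via diaphorase/resazurin to fluorescence (540/590 nm); concentration-response curves normalized to no-enzyme control.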
ATXN2 expr inh: Primary qHTS for Inhibitors of ATXN expression; Potency, µM (titrated, usually from 57 µM), actives largely listed as inhibitors; HEK-293 ATXN2-luciferase reporter, luminescence, 24 h; AID 1745845, 2022; 360,000 compounds, 0.72% hits; further: nearly all actives have a fitted effect of over 55% in size
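ATXN2-luciferase reporter cells (luciferase flanked by upstream and downstream ATXN2 gene portions) were treated 24 h at 37 °C with compounds at up to 57 uM. SteadyGlo luminescence gave expression; GF-AFC fluorescence gave viability.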
LDHA block: qHTS assay for inhibitors of human lactate dehydrogenase; 480,000 compounds, 0.15% hits; activity change, % (values are at about 110 or 230 µM); purified LDHA, NADH/diaphorase-resazurin fluorescence; active compounds read low; AID 1347041, 2019; in the data active means activity change below about -30%; inconclusive means mostly about -25% to -30%
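LDH5 2 nM; NADH 0.06 mM, pyruvate 0.2 mM; 200 mM Tris pH 7.4, EDTA, Tween-20; 5 min RT. Detection: diaphorase 0.133 mg/mL + resazurin 37 µM, fluorescence ex540/em590 at 0 and 20 min; normalized to enzyme-free and DMSO wells.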
TGFb SMAD3 inh: qHTS for Inhibitors of TGF-b; 410,000 compounds, 1.2% hits; HepG2 CAGA-GFP TGF-b/SMAD3 reporter, GFP fluorescence, 18 h; TGF-beta stimulated, 500 pg/mL final; AID 588855, 2011; Potency, µM (highest dose often 46.1 µM), most hits filed as inhibitors; further: nearly all actives have a fitted effect of over 65% in size
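HEPG2 CAGA-GFP, 1000 cells/well; 2 h settle, 37 C; cpd via pin tool; TGF-b 500 pg/mL final; 18 h, 37 C; GFP imaging ex488/em500-530; %Activity normalised to -TGF-b and +DMSO controls; CRC fit, curve class.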
HepG2 viability: qHTS for Inhibitors of TGF-b: Cytotox Counterscreen; HepG2 CAGA-GFP viability, ATP luminescence, 18 h; Potency, µM (titrated, usually from 46.1 µM), usual class: cytotoxic; 410,000 compounds, 0.76% hits; AID 588856, 2011
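CellTiter-Glo luminescence gave cytotoxicity after 18 hours at 37 degrees C. The cells were HepG2 CAGA-GFP in 1% FBS DMEM, stimulated with 500 pg/mL TGF-beta after compound addition. %Activity was normalised to no-cell wells (complete cell-killing) and DMSO (no toxicity), and curves were fitted and classified.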
S2 tox: Viability Counterscreen for Primary qHTS for Inhibitors of ATXN expression. S2 cells (HEK-293 line with an ATXN2-luciferase reporter) viability, CellTiter-Fluor protease fluorescence, 24 h. Potency, µM (series often up to 56.7 µM), most hits filed as cytotoxic. 400,000 compounds, 0.49% hits. AID 651635, 2014; further: nearly all actives have a fitted effect of over 40% in size
Hits are given with their value; – = inactive; ? = inconclusive; · = no result given; ! = not active in a repeat; [ ] = dose if it differs, or a comment. The list is not random: actives were taken first. Their share in the collection is about 2.2%. Unless noted, the call rests on the fitted dose curve; in most records, active means well fitted curve in the direction sought with a large enough effect; inconclusive means small, poorly fitted or top-dose-only effect, or another doubt; inactive means no such curve, though single readings can be large; an effect the other way counts as inactive or inconclusive.

SMILES	mIDH1 inhibitor	ATXN2 expr inh	LDHA block	TGFb SMAD3 inh	HepG2 viability	S2 tox
COc1ccc(Cn2nc(-c3ccccc3)c(N3CCCCC3)cc2=O)cc1	–	–	–	?	22.4µM	–
Cc1cc(C)cc(NC(=O)NNC(=O)c2cc3occc3[nH]2)c1	–	–	–	–	–	–
O=[N+]([O-])c1c(NCCCO)cc(Sc2ccc(Cl)cc2)c2nonc12	–	?	–	–	–	32µM
Cc1ccnc(NS(=O)(=O)c2ccc(NC(=O)C3CC=CCC3C(=O)O)cc2)n1 (centres undefined)	–	–[11.3 µM]	–	–	–	–
CC(=O)NC1=C(NC2CCS(=O)(=O)C2)C(=O)c2ccccc2C1=O (centres undefined)	–	–	–	?	–	?
CCN(CC)C(=O)CSC1=N/C(=C/c2ccco2)C(=O)N1c1ccc(OC)c(Cl)c1	–	?	–	?	–	5.01µM
CCC(=O)NC(Nc1ccccc1Cl)(C(F)(F)F)C(F)(F)F	·	·	–	·	·	·
Cc1ccc(CNC(=O)c2nc(S(=O)(=O)Cc3ccc(C)cc3)ncc2Cl)cc1	–	–	–	?	–	–
CC(=O)Nc1ccc(N(C)S(C)(=O)=O)cc1	–	–	–	–	–	–
CN1Cc2c(N3CCOCC3)nc3sc(C(=O)c4ccc(Br)cc4)c(N)c3c2CC1(C)C	–	?	–	?	10µM	·
Cc1ccc2nc(-c3ccccc3)cn2c1	–	5µM	–	–	–	–
COc1ccc(/C=N/OCC(=O)NC(c2ccccc2)c2ccccc2)c(OC)c1	–	–	–	?	–	–
COc1cc(/C=C2\C(=O)ON=C2c2ccccc2)cc(OC)c1OC	–	–	-35.5	–	–	–
Cc1ccc(Cl)cc1NC(=O)CN1CCN(S(=O)(=O)c2cccs2)CC1	·	·	–	·	·	·
CCn1cc(C(=O)NCCCO)c(=O)c2cc(F)c(N3CCN(C)CC3)cc21	–	·	–	–	–	–
CCCCN(C)CCNC(=O)c1ccc(Cn2c(=S)[nH]c3ccc(Br)cc3c2=O)cc1	–	·	–	11.2µM	–	–
Cc1c(C(=O)N(C)c2cccc(Cl)c2)cnn1-c1ccccc1	–	–	–	–	–	–
CC(C)C(=O)Nc1ccc(NC(=O)C(C)C)c(Cl)c1	·	·	–	·	·	·
Cc1noc(C)c1C(=O)Nc1ccc(S(=O)(=O)N2CCC(C)CC2)cc1	–	–	–	–	–	–
Cc1ccc(S(=O)(=O)c2ncccc2[N+](=O)[O-])cc1	–	·	–	2.51µM	–	5.01µM
NC(=S)NN=Cc1nccc2ccccc12	–	?	–	–	–	?
CCSc1nc2ccccc2c(OCc2ccc(Cl)cc2)c1C(=O)OC	–	–	–	?	–	–
COc1ccc(Nc2ccc3c(c2)=NC2(CCCCC2)[N+]=3[O-])cc1	–	?	–	3.2µM	13µM	·
COc1ccc(-c2c(-c3ccc(OC)c(C)c3O)n[nH]c2C)cc1	–	?	–	14µM	–	·
Cc1c(CCNC(=O)c2ccc(Br)o2)sc2nc(-c3ccc(F)cc3)nn12	–	·	–	?	–	·
SMILES	mIDH1 inhibitor	ATXN2 expr inh	LDHA block	TGFb SMAD3 inh	HepG2 viability	S2 tox
O=S1(=O)CCOC[C@H](CC2CCCCC2)N1Cc1ccccc1Br	–	–	–	13µM	7.1µM!	–
COc1ccc(S(=O)(=O)Oc2ccc3c(c2)O/C(=C\c2ccc(OC)c(OC)c2OC)C3=O)cc1	·	·	–	·	·	·
COc1cc(C(O)c2nc(-c3cccc(C(F)(F)F)c3)cs2)ccc1F (centres undefined)	·	–	–	12.6µM	11.2µM	–
FC(F)(F)c1cccc(Sc2nc(-c3ccccc3)nnc2C(F)(F)F)c1	–	?	–	–	–	28µM
CC(=O)c1cc(NC(=O)c2ccc(C)cc2)c(=O)oc1C	–	–	–	?	–	–
CC(C)(C)c1ccc(CCC(=O)Nc2ccccc2O)cc1	·	·	–	·	·	·
Cc1ccc(CN2CCC(CNC(=O)Nc3ccccc3F)CC2)cc1	–	–	–	–	–	–
C/C(=C\c1ccc(N)cc1)c1nc2ccccc2[nH]1	–	–	–	–	–	–
Cc1ccc(C(=O)NCC(c2cccs2)S(=O)(=O)c2cccs2)cc1 (centres undefined)	–	?	–	?	–	20µM
O=C(Nc1ccc(F)cc1F)Nc1c(NC2CCCCC2)c2ccccc2oc1=O	·	·	–	·	·	·
O=C(Nc1ccc(C(F)(F)F)cc1)c1cc(S(=O)(=O)NC2CCCCCC2)ccc1F	–	32µM	–	?	11µM	·
CC(C)N1CCN(c2ccc(OCC3COC(Cn4cncn4)(c4ccc(Cl)cc4Cl)O3)cc2)CC1 (centres undefined)	–	–	–	–	–	?
Cc1ccc(NC(=O)CNC(=O)C23CC4CC(CC(C4)C2)C3)nc1	–	·	–	–	–	–
Cc1cccc(NC2=C/C(=N/S(=O)(=O)c3cccs3)c3ccccc3C2=O)c1	–	?	–	?	–	?
NS(=O)(=O)c1ccc(N/N=C/c2cccc(/C=N/Nc3ccc(S(N)(=O)=O)cc3[N+](=O)[O-])c2)c([N+](=O)[O-])c1	·	·	–	·	·	·
Oc1ccccc1C1CC(c2cccs2)=NC(c2ccc(Cl)cc2)N1 (centres undefined)	–	?	–	20µM	–	?
Fc1ccccc1C1c2cccn2CCN1C(=S)Nc1ccc(Br)cc1 (centres undefined)	–	?	–	22.4µM	–	–
CCOC(=O)CSc1nnc([C@H](Cc2ccccc2)NC(=O)OC(C)(C)C)o1	–	–	–	–	–	–
CCCCCCCCn1c2c(c(=N)c3ccccc31)CCC2	–	7.5µM	–	?	–	?
Cc1ccc(S(=O)(=O)/N=C2\C=C(NS(=O)(=O)c3ccccc3)C(=O)c3ccccc32)cc1	–	–	–	?	–	20µM
CCN1C(=O)CC(C(C)C)N(C2CCCC2)c2nc(Nc3ccc(C(=O)NC4CCN(C)CC4)cc3OC)ncc21 (centres undefined)	–	?	–	?	–	·
Cc1ccc(S(=O)(=O)Nc2ccc3c(c2)n(C)c(=O)n3C)cc1	–	–	–	–	–	–
COc1cccc(CN2CCN(Cc3cc4ccccc4[nH]3)CC2CCO)c1 (centres undefined)	–	·	–	22µM	–	–
COC(=O)c1ccc(-n2c(C)cc(C(=O)CCl)c2C)cc1	–	15µM	–	20µM	12.6µM	29.9µM
CCCOC(=O)c1cccc(Nc2nc(C(=O)OCC)nc3ccccc23)c1	·	–	–	?	–	?
CCc1ccccc1N1CC(c2nc3ccccc3n2CCOc2ccc(Cl)c(C)c2)CC1=O (centres undefined)	–	?	–	11.2µM	10µM	?
CC(=Nc1ccccc1)C1=C(O)C(Cc2ccc(F)cc2)NC1=O (centres undefined)	–	·	–	–	–	?

Screening results as filed in PubChem.
